Source: PubChem BioAssay (National Center for Advancing Translational Sciences (NCATS))
The list is not random: actives were taken first. Their share in the collection is about 8%.
SARS PLpro yeast-1: qHTS of Yeast-based Assay for SARS-CoV PLP. S. cerevisiae expressing SARS-CoV PLpro, growth rescue. Potency, µM (titrated, usually from 32.9 µM), inactives show at the top dose activity, positive = growth rescue, actives largely listed as activators. hit rate 0.19% among 330,000; calls by dose curve; also: potency is read from the fitted curve at half-maximal effect; 0% is about no effect; nearly all actives have a fitted effect of over 55% in size
HCMV inh: qHTS Assay for inhibitors of the human cytomegalovirus (HCMV) | AID 1259415, 2018 | HFF cells, HCMV-luciferase reporter, 72 h; hits give low values | hit rate 4.5% among 410,000 | activity change, negative = inhibition, % at 57.5 µM; in the data active = activity change below about -60%; inconclusive = no clear call, values can overlap the other calls; inactive = above about -39%; also: % is scaled to controls: 0 for no effect and ±100 for the full control effect
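Two compound doses tested in HFFs infected with HCMV-luciferase, MOI 1 PFU/cell, 72 h at 37C. Lysate luminescence read with OneGlo; data normalized against buffer-only and 10uM Salinomycin inhibitor controls.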
Lassa entry inh: qHTS for Inhibitors of binding or entry into cells for Lassa Virus. Lassa virus pseudotype entry inhibition, cell reporter. Potency, µM (series often up to 37.9 µM), for inactives: top-dose activity change, negative = inhibition, most hits filed as inhibitors. hit rate 1.2% among 300,000. AID 540256, 2011; calls by dose curve; tested in HEK293 cells; also: potency is read from the fitted curve at half-maximal effect; % is scaled to controls: 0 for no effect and ±100 for the full control effect; nearly all actives have a fitted effect of over 50% in size
HCV inhibitor: qHTS Assay for Inhibitors of Hepatitis C Virus (HCV). Huh7.5.1 HCVcc-Cre infection, luciferase reporter, 44 h. Potency, µM (series often up to 41.8 µM), for the others: at the highest dose activity change, negative = inhibition, hits mostly inhibitors. hit rate 3.4% among 340,000. AID 651820, 2012; active = well fitted inhibition curve with a large enough effect; inconclusive = small, poorly fitted or top-dose-only effect, or another doubt; inactive = no such curve, though single readings can be large or run the other way; also: potency is read from the fitted curve at half-maximal effect; % is scaled to controls: 0 for no effect and ±100 for the full control effect
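Antiviral activity was scored by luciferase reporter output from cells infected with HCVcc-Cre (~0.5 moi) in presence of compound, 44 h infection period, cells seeded 1,000/well 4 h prior.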
FMDV inh: High Throughput Screening for Foot and Mouth Disease Virus Antivirals. FMDV antiviral cell-based qHTS. Potency, µM (titrated, usually from 57.9 µM), inactives show top-dose activity change, negative = inhibition, most hits filed as inhibitors. hit rate 1.2% among 410,000. AID 1159524, 2015; calls by dose curve; tested in HEK293T cells; also: read-out not given here; potency is read from the fitted curve at half-maximal effect; % is scaled to controls: 0 for no effect and ±100 for the full control effect; nearly all actives have a fitted effect of over 45% in size
MARV entry inh: qHTS for inhibitors of binding or entry into cells for Marburg Virus; Marburg virus pseudotyped entry inhibition, cell reporter; Potency, µM (highest dose often 37.8 µM), for inactives: at the highest dose activity change, negative = inhibition, most hits filed as inhibitors; hit rate 1.8% among 300,000; AID 540276, 2011; calls by dose curve; tested in HEK293 cells; also: potency is read from the fitted curve at half-maximal effect; % is scaled to controls: 0 for no effect and ±100 for the full control effect
SARS PLpro yeast-2: qHTS of Yeast-based Assay for SARS-CoV PLP: Hit Validation; hit rate 19% among 1,000; calls only; yeast expressing SARS-CoV PLpro, growth phenotype rescue; shares compounds with SARS PLpro yeast-1; call rule not given here
Active calls of the source: *; i = inactive; u = inconclusive; x = no result shown; + = active, no number; [ ] = dose if it differs, or a comment.

SMILES	SARS PLpro yeast-1	HCMV inh	Lassa entry inh	HCV inhibitor	FMDV inh	MARV entry inh	SARS PLpro yeast-2
COc1ccc(Cc2nnc(N/N=C/c3ccc(O)cc3O)[nH]c2=O)cc1OC	6.31µM*	9.9	-6.3%	u	-9.7%	u	i
Cc1cc(=O)[nH]c(N/N=C/c2c(O)n(-c3ccccc3)c(=O)c3ccccc23)n1	u	87.6	12.4%	15.4%	-21.5%	2.9%	i
CCOc1ccc(C(=O)CC(=O)C(=O)NCCc2ccc(OC)c(OC)c2)cc1	20µM*	8.8	-11.4%	u	3.5%	-40.7%	u
Cc1ccccc1NC(=O)C1(C)Cc2ccccc2C(=O)O1 (centres undefined)	u	-31.1	-2.3%	-3.5%	-19.6%	u	u
COc1ccc(C(=O)Nc2ccccc2C(N)=O)cc1	-6.4%	127.5	-0.9%	9.5%	27.9%	25.0%	x
CC1CCC2(CC1)NC(=O)N(NC(=O)c1cccs1)C2=O (centres undefined)	5.6%	-5.4	x	14.7%	6.1%	x	x
O=C1OCCN1C(=O)[C@H]1[C@H](c2ccccc2)C(c2cccc(Cl)c2)=NN1c1ccccc1	u	x	x	19.4%	-30.0%	x	+
CCOc1ccc(CCNc2ncnc3onc(-c4ccc(Cl)cc4)c23)cc1	x	u	-23.4%[46.1 µM]	x	u	x	x
Nc1cc(=O)nc(SCC(=O)Nc2ccc(F)cc2)n1-c1ccc(Cl)cc1	x	-5.3	3.6%[46.1 µM]	x	-17.7%	6.1%[46.1 µM]	x
O=C1NC[C@H](Cc2ccccc2)N(CC2CCN(CCCC3CCCC3)CC2)C1=O	x	-33.2	x	7.6%	-7.8%	x	x
Cc1cc(=O)[nH]c(N/N=C/c2ccccn2)n1	u	-99.9*	7.08µM*	1µM*	51.0%	2.59µM*	i
CC(C)[C@H](O)CC[C@@H](C)C1CC[C@H]2C3CC=C4C[C@@H](O)CC[C@]4(C)C3CC[C@]12C (some centres undefined)	x	x	x	x	-9.1%	x	x
Cc1ccc(SC(C)C(=O)Nc2c(C)n(C)n(-c3ccccc3)c2=O)cc1 (centres undefined)	u	-32.6	0.1%	12.8%	2.6%	8.2%	+
NC1=NC(=Nc2cccc(S(N)(=O)=O)c2)c2ccccc21	0.4%	-13.7	x	1.5%	-4.3%	x	x
CC(C)CNc1ccc2c(c1)OC[C@H](C)NS2(=O)=O	x	2.8	x	x	x	x	x
Cc1ccc(C2=NC(C)(C)NC2=O)cc1	u	-3.9	18.4%	3.7%	15.2%	-2.2%	i
COc1ccc(C(NC(C)=O)c2cc(Cl)c3cccnc3c2O)cc1 (centres undefined)	10µM*	-99.1*	x	10µM*	-18.2%	x	i
COc1ccc(NC(=O)c2ccc(CN3CCN(c4ccccc4)CC3)cc2)cc1	8.4%	-33.7	u	-16.0%	u	u	x
COc1ccccc1NC(c1cccnc1)c1ccc2cccnc2c1O (centres undefined)	4.47µM*	-1.5	u	u	-29.8%	u	u
Cc1ccc(S(=O)(=O)Nc2ccc(O)c3ncccc23)cc1	u	19.2	x	u	-10.9%	x	+
Cc1ccc(SC(C)C(=O)Nc2ccccc2C(=O)N2CCOCC2)cc1 (centres undefined)	-1.8%	9.9	0.4%	-11.9%	-26.7%	1.8%	x
Cc1csc(N/N=C/c2ccc(O)c([N+](=O)[O-])c2)n1	10µM*	10.7	u	-3.7%	56.3%	1.3%	+
COc1cccc(C(C(=O)NC(C)(C)C)N(Cc2ccco2)C(=O)CCC(=O)Nc2cc(C)on2)c1OC (centres undefined)	-0.1%	-36.5	-0.6%[46.1 µM]	-15.8%	61.6%	u	x
COc1ccc(NS(=O)(=O)c2ccc(C)c(C(=O)N(C)CCc3ccc(OC)c(OC)c3)c2)cc1	-10.2%	-17.1	u	u	-23.0%	-10.2%	x
COC[C@H]1O[C@@H]2O[C@@H]1[C@@H](C=Cc1ccccc1)C[C@H]2C	x	x	x	x	x	5.3%[14.2 µM]	x
COc1ccc2c3n([n+]([O-])c2c1)CCN=C3c1ccc(Cl)cc1	u	-6.5	x	13.2%	32.2%	x	i
CC(N)COC(=O)C(CCCCN)NC(=O)Cc1c(-c2ccc3ccccc3c2)[nH]c2c1ccc1ccccc12 (centres undefined)	x	x	x	x	-21.8%	x	x
